The text below walks through data of PubChem BioAssay (NCI).

Values joined by “and” are separate entries in the source; they are usually repeats but may differ in a detail not shown here. Equal values may be shown once. The panel holds about 79,000 compounds, 15% with a hit somewhere; the sample as a whole holds those more often. A number with no mark means an inactive call. Active and inactive are the calls of the source. Cut-off read from the data, not from the text of the source: active = growth inhibition above about 70%; inactive = the rest.

A short description of test [1]: NCI Yeast Anticancer Drug Screen. Data for the rad50 strain (AID 155).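 Note: 0% = growth of vehicle-only cultures of the same strain.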 The following applies: S. cerevisiae rad50 strain growth inhibition, stronger effect = higher value. In short, it runs like this: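 Readout: growth inhibition relative to vehicle-treated cultures. Compound exposure was carried out in a genetically defined yeast strain deficient in DNA damage repair.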
The nature of test [2]: NCI Yeast Anticancer Drug Screen. Data for the mec2-1 strain (AID 157). The following applies: S. cerevisiae mec2-1 strain, stronger effect = higher value. The essentials:
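Vehicle-treated cultures served as reference for growth inhibition of compound-exposed mec2-1 yeast.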

A short description of test [3]: NCI Yeast Anticancer Drug Screen. Data for the sgs1 mgt1 strain (AID 161).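 Note: 0% = growth of cultures given vehicle only.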 The note with it: S. cerevisiae sgs1 mgt1 strain, stronger effect = higher value. The essentials:
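Genetically altered yeast, compound exposure, growth inhibition relative to vehicle.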

Test [4] can be described thus: NCI Yeast Anticancer Drug Screen. Data for the bub3 strain (AID 167). The note with it: S. cerevisiae bub3 mutant strain, stronger effect = higher value. The essentials:
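Readout: yeast growth inhibition, expressed relative to vehicle-only wells. The test organism is a mutant strain from a panel with lesions in DNA repair or checkpoint genes.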

A short description of test [5]: NCI Yeast Anticancer Drug Screen. Data for the mlh1 rad18 strain (AID 175). The following applies: S. cerevisiae mlh1 rad18 strain growth inhibition, stronger effect = higher value. In short, it runs like this:
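Vehicle-treated cultures served as the reference for growth inhibition in a yeast strain carrying DNA damage repair alterations exposed to each compound.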

Test [6] can be described thus: NCI Yeast Anticancer Drug Screen. Data for the cln2 rad14 strain (AID 165).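 Note: 0% = growth equal to vehicle treated cultures.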 The note with it: S. cerevisiae cln2 rad14 strain, stronger effect = higher value. The essentials:
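Each compound was tested on cln2 rad14 yeast. Inhibition of growth was calculated against vehicle-exposed controls.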

Where [7] appears, read: at 5.0 µM (retest, dose inferred, filed as 0.5).
The mark [8] stands for this setting: at 50.0 µM (retest, dose inferred, filed as 5.0).

Regarding `COC(=O)c1c[nH]c2ccc(Br)cc12`, the growth inhibition in test [1] (setting [7]) was -3%; in test [1] (setting [8]), 23%; in test [1] (at 50.0 µM), 30.9%; in test [2] (setting [7]), 8%; in test [2] (setting [8]), 43%; in test [2] (at 50.0 µM), 28.8%. The growth inhibition in test [3] (setting [7]) was -1%; in test [3] (setting [8]), 19%; in test [3] (at 50.0 µM) it was 31.8%; in test [4] (setting [7]), 7%; in test [4] (setting [8]), 22%; in test [4] (at 50.0 µM) it was 68.5%. Further, the figures for the growth inhibition in test [5] (setting [7]), in test [5] (setting [8]) and in test [5] (at 50.0 µM) were 23%, 40% and 40.5%, respectively.
For the compound `Nc1ncnc2nc(-c3ccc(C[P+](c4ccccc4)(c4ccccc4)c4ccccc4)cc3)[nH]c12`, the growth inhibition was -6% in test [1] (setting [7]); 77% (active) in test [1] (setting [8]); 72% (active) in test [1] (at 50.0 µM); 11% in test [2] (setting [7]); 43% in test [2] (setting [8]); 66.2% in test [2] (at 50.0 µM). The growth inhibition in test [6] (setting [7]) was -10%; in test [6] (setting [8]), 61%; in test [6] (at 50.0 µM) it was 62.6%; in test [4] (setting [7]), 11%; in test [4] (setting [8]), 61%; in test [4] (at 50.0 µM), 54.8%. In addition, the growth inhibition is -6% in test [5] (setting [7]), 83% (active) in test [5] (setting [8]) and 69.8% in test [5] (at 50.0 µM).
On to `Cc1cc(NC(=S)SC(C)C)ccc1Br`, for which the growth inhibition in test [1] (setting [7]) was 5%; in test [1] (setting [8]), 99% (active); in test [1] (at 50.0 µM) it was 99.5% (active); in test [2] (setting [7]), 0%; in test [2] (setting [8]), 100% (active); in test [2] (at 50.0 µM), 99.7% (active). Further, the growth inhibition in test [3] (setting [7]) was 2%; in test [3] (setting [8]) it was 99% (active); in test [3] (at 50.0 µM) it was 71.8% (active); in test [6] (setting [7]) it was -19%; in test [6] (setting [8]) it was 99% (active); in test [6] (at 50.0 µM), 98.9% (active). Further, the growth inhibition in test [5] (setting [7]) is -3%; in test [5] (setting [8]), 99% (active); in test [5] (at 50.0 µM), 99.3% (active).
For the compound `CC(C)(C)OC(=O)c1ccc(NCC2=C(Br)C(=O)C=CC2=O)cc1`, the growth inhibition in test [1] (setting [7]) is 18%; in test [1] (setting [8]), 98% (active); in test [1] (at 50.0 µM) it was 89.8% (active); in test [2] (setting [7]), 12%; in test [2] (setting [8]), 99% (active); in test [2] (at 50.0 µM), 94% (active). Further, the growth inhibition in test [3] (setting [7]) is 15%; in test [3] (setting [8]), 97% (active); in test [3] (at 50.0 µM), 83.4% (active); in test [6] (setting [7]), 5%; in test [6] (setting [8]), 94% (active); in test [6] (at 50.0 µM), 89.1% (active). The growth inhibition is 14% in test [5] (setting [7]), 99% (active) in test [5] (setting [8]) and 89.5% (active) in test [5] (at 50.0 µM).
As to `CC(C)NC(=O)O/N=C1\CCC2[C@@H]3CC=C4C[C@@H](OC(=O)NC(C)C)CC[C@]4(C)C3CC[C@]12C` (stereo partly drawn), the growth inhibition is 88% (active) in test [1] (setting [7]); 77% (active) in test [1] (setting [8]); 83% (active) in test [1] (at 50.0 µM); 91% (active) in test [2] (setting [7]); 67% in test [2] (setting [8]); 83% (active) in test [2] (at 50.0 µM). Also, the growth inhibition in test [6] (setting [7]) was 95% (active); in test [6] (setting [8]), 75% (active); in test [6] (at 50.0 µM) it was 81.2% (active); in test [4] (setting [7]), 83% (active); in test [4] (setting [8]) it was 72% (active); in test [4] (at 50.0 µM) it was 91.2% (active). The growth inhibition in test [5] (setting [7]) was 91% (active); in test [5] (setting [8]), 71% (active); in test [5] (at 50.0 µM) it was 92% (active).
For the compound `C/C=C/C(=O)NCC(C(C)C)/[N+]([O-])=N/O` (stereo not drawn), the growth inhibition in test [1] (setting [7]) was 94% (active); in test [1] (setting [8]) it was 95% (active); in test [1] (at 50.0 µM) it was 91.8% (active); in test [2] (setting [7]) it was 95% (active); in test [2] (setting [8]), 95% (active); in test [2] (at 50.0 µM), 93.3% (active). Besides, the growth inhibition in test [3] (setting [7]) is 97% (active); in test [3] (setting [8]), 97% (active); in test [3] (at 50.0 µM), 93.3% (active); in test [4] (setting [7]), 87% (active); in test [4] (setting [8]), 86% (active); in test [4] (at 50.0 µM), 91.8% (active). For the same compound, the growth inhibition in test [5] (setting [7]) was 97% (active); in test [5] (setting [8]), 97% (active); in test [5] (at 50.0 µM), 91.9% (active).
Turning to `CCc1c(O)c(O)c(C(C)=O)c2c(O)c(-c3c(C)cc4c(CC)c(O)c(O)c(C(C)=O)c4c3O)c(C)cc12`, the growth inhibition in test [1] (setting [7]) was -13%; in test [1] (setting [8]) it was 96% (active); in test [1] (at 50.0 µM), 94.2% (active); in test [2] (setting [7]) it was 9%; in test [2] (setting [8]), 96% (active); in test [2] (at 50.0 µM) it was 95.3% (active). Further, the growth inhibition in test [6] (setting [7]) was -20%; in test [6] (setting [8]), 94% (active); in test [6] (at 50.0 µM) it was 92.9% (active); in test [4] (setting [7]), 11%; in test [4] (setting [8]), 97% (active); in test [4] (at 50.0 µM), 95.7% (active). For the same compound, the figures for the growth inhibition in test [5] (setting [7]), in test [5] (setting [8]) and in test [5] (at 50.0 µM) were 7%, 96% (active) and 95.5% (active), respectively.
`Oc1ccc2cc(Br)ccc2c1O`: the growth inhibition in test [1] (setting [7]) was -28%; in test [1] (setting [8]), 97% (active); in test [1] (at 50.0 µM) it was 97.2% (active); in test [2] (setting [7]), -11%; in test [2] (setting [8]), 97% (active); in test [2] (at 50.0 µM), 98.3% (active). Moreover, the growth inhibition is 10% in test [3] (setting [7]); 98% (active) in test [3] (setting [8]); 97.5% (active) in test [3] (at 50.0 µM); -5% in test [4] (setting [7]); 98% (active) in test [4] (setting [8]); 98% (active) in test [4] (at 50.0 µM). For the same compound, the growth inhibition in test [5] (setting [7]) is -7%; in test [5] (setting [8]), 97% (active); in test [5] (at 50.0 µM) it was 98.2% (active).
In the case of `O=C1NN(C2=NNC3(C(=O)N2)c2ccccc2-c2ccccc23)C(c2ccccc2)=N/C1=C/c1ccc(Cl)cc1`, the growth inhibition was -9% in test [1] (setting [7]); -5% in test [1] (setting [8]); 32.4% in test [1] (at 50.0 µM); -13% in test [2] (setting [7]); -5% in test [2] (setting [8]); 17.4% in test [2] (at 50.0 µM). In addition, the growth inhibition in test [3] (setting [7]) is -1%; in test [3] (setting [8]) it was 6%; in test [3] (at 50.0 µM), -13.5%; in test [4] (setting [7]) it was -16%; in test [4] (setting [8]), -16%; in test [4] (at 50.0 µM) it was 18.4%. The figures for the growth inhibition in test [5] (setting [7]), in test [5] (setting [8]) and in test [5] (at 50.0 µM) were -48%, -10% and 44.1%, respectively.
As for `CSc1cccc(N2C(=O)C=CC2=O)c1`, the growth inhibition in test [1] (setting [7]) is 42%; in test [1] (setting [8]) it was 52%; in test [1] (at 50.0 µM), 91.5% (active); in test [2] (setting [7]), 49%; in test [2] (setting [8]), 48%; in test [2] (at 50.0 µM), 93.4% (active). In addition, the growth inhibition in test [3] (setting [7]) is 100% (active); in test [3] (setting [8]), 100% (active); in test [3] (at 50.0 µM) it was 94% (active); in test [4] (setting [7]), 100% (active); in test [4] (setting [8]) it was 100% (active); in test [4] (at 50.0 µM), 92.7% (active). For the same compound, the growth inhibition was 34% in test [5] (setting [7]), 45% in test [5] (setting [8]) and 92.5% (active) in test [5] (at 50.0 µM).
As for `CC(=O)OC1COC(SC(=N)N)C(OC(C)=O)C1OC(C)=O` (stereo not drawn), the growth inhibition was 41.4% and 24.4% and 20% in test [1] (at 50.0 µM); 15.8% and 17.9% and -1.25% in test [2] (at 50.0 µM); 27.9% and 22.1% and 24.4% in test [3] (at 50.0 µM); 19.6% and -30.5% and -41.8% in test [6] (at 50.0 µM); 1.65% and 6.55% and -1.75% in test [4] (at 50.0 µM); 22.6% and 29.1% and 4.55% in test [5] (at 50.0 µM).
`CN(CN(C)N=Nc1ccc(Cl)cc1)CN(C)N=Nc1ccc(Cl)cc1`: the growth inhibition is -14% in test [1] (setting [7]); 9% in test [1] (setting [8]); -3.1% in test [1] (at 50.0 µM); 3% in test [2] (setting [7]); -8% in test [2] (setting [8]); -1.75% in test [2] (at 50.0 µM). Also, the growth inhibition in test [4] (setting [7]) is 0%; in test [4] (setting [8]), 4%; in test [4] (at 50.0 µM), -0.7%; in test [5] (setting [7]), -12%; in test [5] (setting [8]) it was 3%; in test [5] (at 50.0 µM), 9.7%.
